# In PubChem BioAssay:
# A number with no mark means an inactive call. Activity calls are given as the source filed them.
# Experiment: plasmodial surface anion channel blockers, osmotic lysis – cell-based, P. falciparum Indochina, OD700, 1 h, primary screen (AID 1154)
# Conditions: P. falciparum Indochina infected RBC osmotic lysis, higher = more signal, called active from +8 up or from −8 down
row,SMILES,z-score
1,CCOC(=O)C1=CCC(c2ccccc2)N(S(=O)(=O)CC[Si](C)(C)C)C1 (stereo not given),2.49
2,O=C1OCCC/C=C\[C@H]2OC34C=CCN(CCN5CCOCC5)C(=O)[C@H]3N(CCCO)C(=O)[C@@H]4C12 (stereo not given in full),2.38
3,COc1cc2c(cc1O)C=[N+](Cc1cccc(OC(F)(F)F)c1)CC2,3.05
4,COc1ccc(C(=O)Nc2cccc(CN3C(=O)[C@]4(O[C@H](CCO)[C@@H]([Si](C)(C)c5ccc(OC)cc5)[C@@H]4C)c4ccccc43)c2)cc1,2.54
5,CCCCCN1CC=CC23O[C@@H]4/C=C\CCCOC(=O)C4[C@H]2C(=O)N(C(CO)C(C)C)[C@@H]3C1=O (stereo not given in full),0.724
6,O=C1O[C@H](c2ccccc2)[C@H](c2ccccc2)N2[C@H]1[C@@H](C(=O)NC[C@H](O)c1ccccc1)[C@]1(C(=O)Nc3ccccc31)[C@H]2c1ccc(OCCO)cc1,4.2
7,CCOC(=O)[C@H]1CC=C2CC1C(=O)N1CCC[C@@H]1[C@@H]2O[Si](C)(C)C(C)(C)C (stereo not given in full),2.09
8,CCN(CC)c1ccc(N2CC=CC34O[C@@H]5/C=C\CCCOC(=O)C5[C@H]3C(=O)N(CCO)[C@@H]4C2=O)cc1 (stereo not given in full),0.897
9,COCCOC(=O)N1C(=O)[C@@]2(c3cc(C#CC4=CCCCC4)ccc31)[C@H](C(=O)Nc1nc3ccccc3s1)[C@H]1C(=O)O[C@H](c3ccccc3)[C@H](c3ccccc3)N1[C@@H]2c1ccc(OCCO)cc1,2.63
10,CN1C(=O)C2C=CC(C(O)c3ccc(I)cc3)N(N3CCCCC3)C2C1=O (stereo not given),4.08
11,CC1CC/C=C\[C@H]2OC34C=CCN(c5ccc(Cl)cc5)C(=O)[C@H]3N(CCO)C(=O)[C@]4(C)C2C(=O)O1 (stereo not given in full),2.73
12,COCCOC(=O)N1C(=O)[C@@]2(c3cc(C#Cc4ccc(OC)cc4)ccc31)[C@H](c1ccc(O)cc1)N1[C@H](c3ccccc3)[C@H](c3ccccc3)OC(=O)[C@H]1[C@@H]2C(=O)NC[C@H](O)c1ccccc1,3.44
13,COc1ccc([Si](C)(C)[C@H]2[C@H](CCn3cc([C@H](O)c4ccccc4)nn3)O[C@@]3(C(=O)N(Cc4cccc(N5CCOC5=O)c4)c4ccccc43)[C@@H]2C)cc1,26.1 (active)
14,CN1C(=O)C2C=CC(C(O)C3=C[C@H]4C[C@@H](C3)C4(C)C)N(Nc3ccccc3)C2C1=O (stereo not given in full),0.451
15,CC(=O)NCCCC[C@@H]1NC(=O)[C@@H]2C[C@H](C(=O)NCCCCN(C)C)[C@H](c3cccc(OCCO)c3)N2C1=O,0.628
16,COc1ccc(CCNC(=O)[C@@]2(C)c3ccccc3C(=O)N(Cc3cc(F)cc(C(F)(F)F)c3)[C@H]2c2ccc(CO)cc2)cc1,8.08 (active)
17,C=CCOC(=O)[C@H]1[C@@H]2C(=O)O[C@@H](c3ccccc3)[C@@H](c3ccccc3)N2[C@@H](c2ccc(OCCOC(=O)[C@@H]3C[C@@H]4C(=O)N[C@@H](CCCC[N+](C)(C)C)C(=O)N4[C@@H]3c3ccc(O)cc3)cc2)[C@]12C(=O)Nc1ccccc12,-0.906
18,O=C1OCCC/C=C\[C@H]2OC34C=CCN(Cc5ccccc5)C(=O)[C@H]3N(CCCCCCO)C(=O)[C@@H]4C12 (stereo not given in full),2.96
19,C=C(CCCC)C(=O)CC[C@H](OC(C)=O)c1cccc(OCCO)c1,5.27
20,CC(C)N1C(=O)[C@@]2(Cc3ccccc31)c1ccccc1C(=O)N(C1CCCCC1)[C@H]2c1ccc(CO)cc1,0.206
21,COCCOC(=O)N1C(=O)[C@@]2(c3cc(C#CC4(O)CCCCCC4)ccc31)[C@H](c1ccc(O)cc1)N1[C@H](c3ccccc3)[C@H](c3ccccc3)OC(=O)[C@H]1[C@@H]2C(=O)Nc1nc2ccccc2s1,0.69
22,O=C1O[C@@H](c2ccccc2)[C@@H](c2ccccc2)N2[C@@H](c3ccccc3OCCO)[C@]3(C(=O)Nc4ccc(C#CC5=CCCCC5)cc43)[C@@H](C(=O)Nc3nc4ccccc4s3)[C@H]12,1.83
23,C=CCOC(=O)[C@@H]1[C@H]2C(=O)O[C@H](c3ccccc3)[C@H](c3ccccc3)N2[C@H](c2ccc(OCCOC(=O)[C@@H]3C[C@@H]4C(=O)N5CCC[C@H]5C(=O)N4[C@@H]3c3ccc(O)cc3)cc2)[C@@]12C(=O)Nc1ccc(I)cc12,2.19
24,C=CCNC(=O)[C@H]1[C@@H]2C(=O)O[C@@H](c3ccccc3)[C@@H](c3ccccc3)N2[C@@H](c2ccc(OCCO)cc2)[C@]12C(=O)N(C(=O)OCCOC)c1ccccc12,5.52
25,COc1ccc(C(=O)O[C@H]2CC[C@]3(C)C4=C(CCC3C2(C)C)[C@]2(C)CC[C@H]([C@H](C)CCCC(C)C)[C@@]2(C)CC4)cc1 (stereo not given in full),-0.44
